In PubChem BioAssay AID488829 (NMMLSC, 2010):
The other results are listed elsewhere or left out. A number with no mark means an inactive call.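 How the source made its calls: active means fluorescence change span, or the activity score built from it, above 25; inactive means the rest.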

Test: parental-strain fluorescence artefact check – primary hits, KU SAR, s288c parental, artefact control for yeast TOR pathway GFP screen, dose response (AID 488829)
Settings: S. cerevisiae s288c parental, compound autofluorescence, flow cytometry, 3 h; at 33 µM; stronger effect = higher value

SMILES | fluorescence change (span)
CN(C)CCCNc1nc(N)c([N+](=O)[O-])c(Nc2cccc(F)c2)n1 | 0.05
Cc1ccc(-c2nn(C(C)(C)C)c3ncnc(N)c23)cc1 | 0.41
